Assay results reported in PMC10668032, “Altered binding affinity of SIX1-Q177R correlates with enhanced WNT5A and WNT pathway effector expression in Wilms tumor”.
In all, about 33,000 sequences were measured (“e-score”: median about -0.053, highest 2% from about 0.38 on). This excerpt belongs to a sample that is enriched for the highest values.

The sequences below were run against T1, SIX1 homeodomain (reference allele) (human, UniProt Q15475 108-198) (assay: universal protein binding microarray; Universal all-10-mer PBM (8x60K, AMADID 030236), 300 nM GST-tagged protein, Alexa Fluor 488 anti-GST; buffer, salt, pH and temperature not stated (as in Berger); high values mean tight binding). Settings: protein: ivt; tags: N-terminal GST; dsDNA, one strand shown.
T1 sequence: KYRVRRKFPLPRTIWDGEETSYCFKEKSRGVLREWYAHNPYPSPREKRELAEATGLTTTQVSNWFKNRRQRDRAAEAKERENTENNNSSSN
Summary of the method: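 Binding of GST-tagged homeodomains is given as 8-mer E-scores from the Universal PBM Analysis Suite. The proteins were produced by in vitro transcription/translation, quantified by anti-GST western blot against a recombinant GST standard curve, and applied in duplicate at 300 nM final concentration to universal 'all 10-mer' protein binding microarrays (8×60K format).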

Sequence	binding signal [E-score]
ACGATATC	0.454 ± 0.0379
GATACCGA	0.4164 ± 0.00268
GATTATCA	0.2193 ± 0.00188
GATGGATA	0.3768 ± 0.0011
GCGGATAC	0.43 ± 0.00572
TCACACCA	0.195 ± 0.0562
ATACCGTC	0.396 ± 0.0211
ATCTTCGA	0.193 ± 0.0484
ATCCAACC	0.173 ± 0.00282
CAACTATC	0.168 ± 0.0786
TATACGAA	0.164 ± 0.00791
CTGGGGTC	0.164 ± 0.0399
ACGCATCT	0.169 ± 0.0233
GGTGTCGA	0.408 ± 0.0576
AGGTAGAT	0.2625 ± 0.00214
GGGATCCA	0.375 ± 0.0614
AGTATACT	0.219 ± 0.0526
CATGGATC	0.307 ± 0.0322
ATCGGCTG	0.167 ± 0.0425
AGCGATAT	0.42 ± 0.0465
CGGATCCG	0.417 ± 0.0204
ATCATCTC	0.371 ± 0.00868
AGATCAGG	0.284 ± 0.0116
TATCCGGA	0.3912 ± 0.000898
GCGTATAA	0.16 ± 0.104

Sequence	binding signal [E-score]
CATCCGAC	0.209 ± 0.0838
AGAGTATA	0.262 ± 0.0847
ATACCTTA	0.385 ± 0.0525
ACACCTTC	0.219 ± 0.032
ATACACCA	0.389 ± 0.0166
GTGTCCCA	0.204 ± 0.0515
CTAGATAC	0.349 ± 0.00583
CTATATAC	0.275 ± 0.0339
CTGATAGC	0.319 ± 0.0368
ATGTATAG	0.217 ± 0.0184
AAGGATAT	0.365 ± 0.0541
CTATATTA	0.152 ± 0.0427
ATACACAA	0.232 ± 0.0214
GAGATCGC	0.27 ± 0.0213
ATACCGGA	0.381 ± 0.0112
GCGGATCA	0.448 ± 0.00571
AATCTGAT	0.289 ± 0.0333
AATACGGC	0.252 ± 0.0178
CACACCAC	0.206 ± 0.0597
ACACCGCT	0.224 ± 0.00469
ACACGGGT	0.23 ± 0.0432
ATCGATAG	0.2745 ± 0.00192
ATCCCGAA	0.252 ± 0.0478
GAGGTGTA	0.233 ± 0.0426
ATCCCGCG	0.323 ± 0.0328

Sequence	binding signal [E-score]
CGTCGATC	0.157 ± 0.105
CCCTTCTC	0.274 ± 0.0318
CGATGCAG	0.21 ± 0.0529
AGACGATC	0.285 ± 0.0103
CGTATGAA	0.15 ± 0.0134
CATGGTGA	0.225 ± 0.035
TACACTGA	0.178 ± 0.0145
ATCGTTTG	0.196 ± 0.0542
GCTGATCA	0.198 ± 0.00374
ATGATATC	0.476 ± 0.0196
ACCCTGAT	0.3 ± 0.0183
ATAAGCAG	0.173 ± 0.00802
ATACCGAA	0.329 ± 0.0172
ATGTGATA	0.392 ± 0.0638
AAGTATTG	0.157 ± 0.085
ATACGTGC	0.358 ± 0.0375
CGGTATTA	0.368 ± 0.031
CGTAATAC	0.256 ± 0.0115
GTGGTGTA	0.286 ± 0.0221
ACACCCGC	0.27 ± 0.0197
ATACCGGG	0.399 ± 0.016
TGGTATAA	0.287 ± 0.0507
GGATCCCA	0.37 ± 0.0601
AGATCCAT	0.254 ± 0.00332
GCGTATAC	0.295 ± 0.011

Sequence	binding signal [E-score]
ATGGATAC	0.447 ± 0.0217
CCATATGC	0.159 ± 0.0297
ACACCCCA	0.365 ± 0.0445
GACATATA	0.226 ± 0.0783
ACATACCG	0.162 ± 0.0512
ACCCGAGA	0.213 ± 0.00331
AGATCCTG	0.252 ± 0.0351
ATCCAGTC	0.179 ± 0.0594
GGGATCGA	0.385 ± 0.0533
ATAGTAGC	0.187 ± 0.0294
GTGTCAAA	0.311 ± 0.019
AGATACCA	0.422 ± 0.0101
GGCTAATA	0.201 ± 0.0383
CGGTATGA	0.225 ± 0.00643
ACATGATA	0.426 ± 0.0281
AGCCAGAT	0.176 ± 0.0223
CGCATCTC	0.154 ± 0.00741
ATCGGAAT	0.172 ± 0.0652
ATCATTTG	0.244 ± 0.0909
GGGCGATA	0.347 ± 0.0047
AATGGATC	0.35 ± 0.00509
AGTATAGA	0.195 ± 0.0499
ATTAATCG	0.16 ± 0.0622
TACTGCTA	0.189 ± 0.0325
AGACCGAT	0.179 ± 0.0125

Sequence	binding signal [E-score]
ATGGAGGA	0.155 ± 0.0279
GAATAATC	0.209 ± 0.0094
CGAGTACC	0.185 ± 0.0226
CGGGTGGA	0.236 ± 0.0891
ATACGTCC	0.24 ± 0.0851
CGAGTATC	0.435 ± 0.0231
CGTACACC	0.205 ± 0.0267
AGATCGGG	0.294 ± 0.0193
CGGCTCAC	0.174 ± 0.0262
GATCGATA	0.408 ± 0.0108
GCCGATAC	0.42 ± 0.0113
AGATCAAA	0.188 ± 0.0637
CTGCTATA	0.194 ± 0.0359
AAGATCAA	0.201 ± 0.0668
AATCGGGG	0.181 ± 0.117
ATCAATGC	0.163 ± 0.0171
AATATACA	0.222 ± 0.0386
GATTATGC	0.265 ± 0.0543
ATATCTGG	0.298 ± 0.0486
CTGGTGTA	0.313 ± 0.0189
AGATAGCT	0.178 ± 0.0771
CGCATATA	0.158 ± 0.0261
AGTATAAG	0.161 ± 0.0893
CGGCGATA	0.3475 ± 0.00182
ATGATCGG	0.294 ± 0.0125

Sequence	binding signal [E-score]
ATCAAATA	0.239 ± 0.0859
CCCTGAGC	0.178 ± 0.0455
TATGCATA	0.202 ± 0.0575
GGTGATAA	0.154 ± 0.0176
GCATCGGA	0.161 ± 0.101
AGCGGATG	0.154 ± 0.049
ATAGGGAT	0.395 ± 0.00975
GACACCGA	0.383 ± 0.0167
ATAGGAGA	0.185 ± 0.0295
TAAACCCA	0.161 ± 0.0201
ATATCAGA	0.408 ± 0.0495
GATACGTA	0.4288 ± 0.00319
GATATCCA	0.452 ± 0.0127
GATCGATC	0.362 ± 0.0437
AACTGGAT	0.172 ± 0.0594
ATTTGATC	0.215 ± 0.0531
GTGTCCGA	0.217 ± 0.0111
ACGATACG	0.4317 ± 0.000841
CGGTATCC	0.451 ± 0.0218
CAGATCGC	0.284 ± 0.0237
AGACTATA	0.204 ± 0.0102
CAAAGATC	0.209 ± 0.0122
ACAATATG	0.239 ± 0.0268
ATCAGCGG	0.171 ± 0.08
AGGTGTTA	0.203 ± 0.0687

Sequence	binding signal [E-score]
CAAGATCA	0.242 ± 0.0215
AAGGGATC	0.377 ± 0.0133
TATGCGGA	0.284 ± 0.018
ATACACGC	0.328 ± 0.00888
AGACCCGA	0.196 ± 0.0537
CCCGTGTA	0.171 ± 0.0224
ACCGATAG	0.352 ± 0.018
GTCCGATA	0.331 ± 0.0437
CAGATATA	0.263 ± 0.0342
CGGGATGA	0.159 ± 0.0157
GATAAGGA	0.183 ± 0.0109
CGTATTAA	0.222 ± 0.0926
ACATATAG	0.162 ± 0.052
GCATACGA	0.157 ± 0.0596
CGGTATCA	0.4855 ± 0.000332
CGATCCAC	0.375 ± 0.0695
GATCATGC	0.242 ± 0.0641
TACATATA	0.254 ± 0.00881
ATATCGTG	0.376 ± 0.0365
ATATGGCA	0.204 ± 0.0271
CCTATAGA	0.157 ± 0.037
CATCTCAG	0.227 ± 0.014
